# Measurements as given in PubChem BioAssay (NCATS).
# Inconclusive results are not listed. Unmarked numbers belong to inactive results. Activity calls are given as the source filed them. Calls come from the whole dose curve; as a rule, active = well fitted cell-killing curve with a large enough effect; inconclusive = small, poorly fitted or top-dose-only effect, or effect the other way; inactive = no such curve, though single readings can be large or run the other way.
# Assay: Quantitative High-Throughput drug screen in 47 multiple myeloma cell lines against the NCATS MIPE library collection: PCM6_Riken cell viability assay (AID 1919870)
# Conditions: CellTiter-Glo ATP, 48 h; series mostly up to 45.8 µM; viability (% of control): at the top concentration
# Procedure, shortened: (§1)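 Myeloma cells (500/well) treated with MIPE 4.0 compounds for 48 h at 37 °C, 5% CO2. Viability read as ATP via CellTiter-Glo luminescence after 5 min at RT; DMSO-only wells = 100%, media-only = 0% viability.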
# Note: nearly all actives have a fitted effect of over 30% in size.
# Potency is the fitted concentration of half-maximal effect.
Compound,viability (% of control),Potency
CC(=O)OCC1=C(C(=O)O)N2C(=O)[C@@H](N)[C@@H]2SC1,134%,
Cc1c(C(=O)c2cccc3ccccc23)c2cccc3c2n1[C@H](CN1CCOCC1)CO3,105%,
CCOC(=O)c1c(C(C#N)=CN)c2ccc(Cl)c(Cl)c2n1C,70.5%,
COC1=C[C@@H]2[C@@H]3Cc4ccc(OC)c(O)c4[C@]2(CCN3C)CC1=O,,2.64 µM (active)
CC(C)[C@H]1C(=O)N[C@H](CO)Cc2c[nH]c3cccc(c23)N1C,,0.264 µM (active)
COc1cc([C@@H]2c3cc4c(cc3[C@@H](O)C3COC(=O)C32)OCO4)cc(OC)c1O (stereo not given in full),,0.0469 µM (active)
CC(=O)O[C@@]12CO[C@H]1C[C@H](O)[C@@]1(C)C(=O)[C@H](O)C3=C(C)[C@@H](O)C[C@@](O)([C@@H](OC(=O)c4ccccc4)[C@@H]21)C3(C)C,,3.32 µM (active)
C[C@]12CC[C@H]3[C@@H](CCC4=CC(=O)CC[C@@]43C)[C@H]1CC[C@H]2OC(=O)CCC1CCCC1,102%,
O=C(NCC1CCOCC1)c1cnc(Nc2ccc(Cl)cc2Cl)nc1C(F)(F)F,,5.9 µM (active)
Cc1ccccc1-n1c(Cn2cnc3c(N)ncnc32)nc2cccc(C)c2c1=O,,1.66 µM (active)
CN[C@@H]1Cc2cccc3[nH]c(=O)n(c23)C1,111%,
CC(=O)Nc1ccc(OC[C@](C)(O)C(=O)Nc2ccc([N+](=O)[O-])c(C(F)(F)F)c2)cc1,92.5%,
O=C1CCC[C@@H]2[C@H]3CCCN4CCC[C@@H](CN12)[C@@H]34,82.8%,
CC(C)N[C@@H]1CCn2c(=O)[nH]c3cccc(c32)[C@@H]1O,,5.26 µM (active)
COc1ccc(N(C(=O)Oc2c(C)cccc2C)c2ccnc(Nc3ccc(N4CCN(C)CC4)cc3)n2)c(OC)c1,,16.6 µM (active)
C[C@]12Cc3cn[nH]c3C[C@@H]1CC[C@@H]1[C@H]2CC[C@@]2(C)[C@H]1CC[C@]2(C)O,119%,
CCNC(=O)CC1N=C(c2ccc(Cl)cc2)c2cc(OC)ccc2-n2c(C)nnc21 (stereo not given),,23.5 µM (active)
C[C@]12CC[C@H]3[C@@H](CCC4=CC(=O)CC[C@@]43C)[C@H]1CC[C@H]2O,99.7%,
Cc1ccccc1-n1c(Cn2ncc3c(N)ncnc32)nc2cccc(C)c2c1=O,,0.296 µM (active)
O=S(=O)(CC1CS1)c1ccc(Oc2ccccc2)cc1 (stereo not given),,23.5 µM (active)
C=CCON=C(C[C@H]1O[C@@H]2O[C@]3(C)CC[C@@H]4[C@H](C)CC[C@@H]([C@H]1C)[C@@]24OO3)[C@H]1O[C@@H]2O[C@]3(C)CC[C@H]4[C@H](C)CC[C@@H]([C@@H]1C)[C@@]24OO3,,0.526 µM (active)
c1cc2c(cc1[C@H]1OC[C@H]3[C@H]1CO[C@H]3c1ccc3c(c1)OCO3)OCO2,101%,
CC(C)(O)C(=O)Nc1ccc([N+](=O)[O-])c(C(F)(F)F)c1,,8.33 µM (active)
C[C@]12CC[C@@H]3[C@@H](CCC4=CC(=O)CC[C@@H]43)[C@@H]1CC[C@@H]2OC(=O)CCc1ccccc1,136%,
COc1ccc(C(=O)c2c(C)n(CCN3CCOCC3)c3cc(I)ccc23)cc1,,11.8 µM (active)
N#C[C@H](O[C@@H]1O[C@H](CO[C@@H]2O[C@H](CO)[C@H](O)[C@H](O)[C@H]2O)[C@H](O)[C@H](O)[C@H]1O)c1ccccc1,,18.7 µM (active)
CCOP(=O)(OCC)C(C)NC(=O)N(CCCl)N=O (stereo not given),136%,
COC[C@H]1OC(=O)c2coc3c2[C@@]1(C)C1=C(C3=O)[C@@H]2CC[C@H](O)[C@@]2(C)C[C@@H]1OC(C)=O,,3.72 µM (active)

# Assay: Quantitative High-Throughput drug screen in 47 multiple myeloma cell lines against the NCATS MIPE library collection: RPMI8226_ATCC cell viability assay (AID 1919871)
# Conditions: RPMI8226 myeloma viability, CellTiter-Glo ATP luminescence, 48 h; series mostly up to 45.8 µM; viability (% of control): at the top concentration
# Procedure, shortened: as §1
Compound,Potency,viability (% of control)
Cc1c(C(=O)c2cccc3ccccc23)c2cccc3c2n1[C@H](CN1CCOCC1)CO3,23.5 µM (active),
CCOC(=O)c1c(C(C#N)=CN)c2ccc(Cl)c(Cl)c2n1C,,80.1%
COC1=C[C@@H]2[C@@H]3Cc4ccc(OC)c(O)c4[C@]2(CCN3C)CC1=O,,112%
COc1cc([C@@H]2c3cc4c(cc3[C@@H](O)C3COC(=O)C32)OCO4)cc(OC)c1O (stereo not given in full),0.118 µM (active),
CC(=O)O[C@@]12CO[C@H]1C[C@H](O)[C@@]1(C)C(=O)[C@H](O)C3=C(C)[C@@H](O)C[C@@](O)([C@@H](OC(=O)c4ccccc4)[C@@H]21)C3(C)C,2.96 µM (active),
O=C(NCC1CCOCC1)c1cnc(Nc2ccc(Cl)cc2Cl)nc1C(F)(F)F,,96.3%
CCNC(=O)C[C@@H]1N=C(c2ccc(Cl)cc2)c2cc(OC)ccc2-n2c(C)nnc21,1.18 µM (active),
CN[C@@H]1Cc2cccc3[nH]c(=O)n(c23)C1,,104%
COc1ccc(N(C(=O)Oc2c(C)cccc2C)c2ccnc(Nc3ccc(N4CCN(C)CC4)cc3)n2)c(OC)c1,4.18 µM (active),
CCNC(=O)CC1N=C(c2ccc(Cl)cc2)c2cc(OC)ccc2-n2c(C)nnc21 (stereo not given),4.69 µM (active),
C[C@]12CC[C@H]3[C@@H](CCC4=CC(=O)CC[C@@]43C)[C@H]1CC[C@H]2O,,121%
Cc1ccccc1-n1c(Cn2ncc3c(N)ncnc32)nc2cccc(C)c2c1=O,8.33 µM (active),
C[C@]12COC(=O)C[C@@H]1CC[C@@H]1[C@H]2CC[C@@]2(C)[C@H]1CC[C@]2(C)O,,124%
C=CCON=C(C[C@H]1O[C@@H]2O[C@]3(C)CC[C@@H]4[C@H](C)CC[C@@H]([C@H]1C)[C@@]24OO3)[C@H]1O[C@@H]2O[C@]3(C)CC[C@H]4[C@H](C)CC[C@@H]([C@@H]1C)[C@@]24OO3,0.235 µM (active),
c1cc2c(cc1[C@H]1OC[C@H]3[C@H]1CO[C@H]3c1ccc3c(c1)OCO3)OCO2,,111%
CC(C)(O)C(=O)Nc1ccc([N+](=O)[O-])c(C(F)(F)F)c1,,119%
Clc1ccccc1C(c1ccccc1)(c1ccccc1)n1cccn1,20.9 µM (active),
COc1ccc(C(=O)c2c(C)n(CCN3CCOCC3)c3cc(I)ccc23)cc1,18.7 µM (active),
Cc1c(C(=O)Nc2cccc(C(F)(F)F)c2)cc(-c2ccccc2)n1CCCN1CCOCC1,14.8 µM (active),
N#C[C@H](O[C@@H]1O[C@H](CO[C@@H]2O[C@H](CO)[C@H](O)[C@H](O)[C@H]2O)[C@H](O)[C@H](O)[C@H]1O)c1ccccc1,23.5 µM (active),
CCOP(=O)(OCC)C(C)NC(=O)N(CCCl)N=O (stereo not given),,121%
COC[C@H]1OC(=O)c2coc3c2[C@@]1(C)C1=C(C3=O)[C@@H]2CC[C@H](O)[C@@]2(C)C[C@@H]1OC(C)=O,2.96 µM (active),
